Columns and labels:
Assay type in all cases: functional
[1] = test system: Plasmodium falciparum; assay: GSK_TCMDC: Inhibition of Plasmodium falciparum 3D7 in whole red blood cells, using parasite LDH activity as an index of growth. Test compounds present at 2uM
[2] = test system: Plasmodium falciparum; assay: GSK_TCMDC: Inhibition of Plasmodium falciparum Dd2 in whole red blood cells, using parasite LDH activity as an index of growth. Test compounds present at 2uM
[3] = test system: HepG2; assay: GSK_TCMDC: Percent inhibition of human HepG2 cell line. Test compounds present at 10uM.

SMILES	Inhibition [1]	Inhibition [2]	Inhibition [3]
Cc1cc(-c2ccc3c(c2)CC[C@@H](N[C@@H](C)c2ccccc2)C3)cnc1N.Cl	98%	7%	3%
COc1ccc(CN2CCC(C(=O)Nc3cccc(-c4cccc(Cl)c4)c3)CC2)cc1O	91%	0%	25%
O=C(N[C@@H](CC1CCCCC1)C(=O)NCc1cccc2ccccc12)c1ccc(O)c(-c2ccc(Cl)c(Cl)c2)c1	97%	99%	0%
Cc1ccc(NC(=O)N2CCN(CCCCCNC(=O)/C=C/c3ccc(Cl)c(Cl)c3)CC2)cc1C	94%	0%	7%
COc1ccc(-c2csc3nc(C)nc(Cl)c23)cc1OC	97%	95%	0%
Cl.c1ccc(Oc2ccc(Nc3nncc4ccccc34)cc2)cc1	86%	82%	20%
Cc1cc(=NN=Cc2cccc(Cl)c2)c2cc(F)ccc2[nH]1	100%	100%	1%
CC(C)c1ccc(CN2CCCCC(NC(=O)c3cc(-c4cccc(F)c4)cs3)C2)cc1.O=C(O)C(F)(F)F (configuration not stated)	94%	13%	6%
O=C(Nc1cccc(Cl)c1)c1cnc(N2CCN(c3ccncc3)CC2)c(Cl)c1.O=C(O)C(F)(F)F	100%	97%	54%
CC(C)COc1ccc(Cl)cc1Cc1nc(-c2nc3ccc(CN(C)C)cc3[nH]2)co1.Cl	97%	87%	14%
CCOc1cc(C)ccc1N1CCN(CCCCNC(=O)c2ccc(NC(=O)c3ccc(Cl)cc3)cc2)CC1.Cl	100%	46%	19%
CCCCc1ccc2[nH]c(NC(=O)OC)nc2c1 [PARBENDAZOLE]	98%	1%	26%
Cc1cccc(Nc2nc(NCCCCN)nc3cc[nH]c(=O)c23)c1.O=C(O)C(F)(F)F	98%	97%	34%
N=C(N)NN=Cc1c[nH]c2ccc(-c3ccccc3)cc12.O=C(O)/C=C\C(=O)O	84%	61%	15%
CNC(=O)Cc1ccc(C(=O)Nc2cccc(-c3csc(-c4nc5ccccc5[nH]4)c3)c2)cc1	95%	69%	36%
CCCN1CCN(Cc2ccc(-c3ccc(-c4nc5ccccc5[nH]4)s3)cc2)CC1	100%	93%	29%
CN(C)c1c(CNCCCCCCNCc2ccc3ccccc3c2N(C)C)ccc2ccccc12.CS(=O)(=O)O	100%	51%	100%
Br.CC1(C)NC(N)=NC(=N)N1OCCOc1ccc2ccccc2c1	93%	96%	70%
Cc1ccc(-c2ccn(Cc3ccc(OCc4ccccc4)cc3)n2)cn1.Cc1ccc(-c2ccnn2Cc2ccc(OCc3ccccc3)cc2)cn1	93%	92%	1%
O=C(/C=C/c1ccc(Cl)c(Cl)c1)N1CCC(CN2CCC(Cc3cc4ccccc4[nH]3)CC2)CC1	96%	56%	49%
N=C1NC(=O)C(=Cc2cn(-c3ccccc3)nc2-c2cccc(S(=O)(=O)N3CCCC3)c2)S1	85%	68%	0%
CCn1c(-c2nonc2N)nc2c(-c3cccc(Cl)c3)ncc(OCCCNCc3cnc(C)nc3N)c21.O=C(O)C(F)(F)F	93%	48%	21%
COc1ccc(Cl)c(CC2c3cc(O)c(Cl)cc3CCN2C)c1.Cl (configuration not stated)	98%	72%	9%
Cc1ccccc1C1CCN(c2ncc(C(=O)Nc3ccccc3)cc2Cl)CC1.O=C(O)C(F)(F)F	83%	83%	29%
COc1ccc(Cc2c(C)nc3nc(N)nc(N)c3c2C)cc1.Cl	93%	2%	61%
COc1ccc2c(c1)CCN(CCN1CCC(CNC(=O)c3ccc(-c4ccc(C#N)cc4)cc3)CC1)C2	100%	51%	40%
COc1ccc2[nH]c(C)cc(=NN=Cc3cccc(F)c3)c2c1	100%	100%	2%
CC(C)Sc1nc2c(c(=O)n1CCc1ccccc1)C1(CCCCC1)Cc1ccccc1-2	92%	5%	8%
CN1CCN(CCCCCNc2c3ccccc3nc3ccccc23)CC1.Cl	99%	0%	57%

— ChEMBL document CHEMBL1157539, “Thousands of chemical starting points for antimalarial lead identification” (Nature, 2010)
